Measurements published in PubChem BioAssay AID488969 (Vanderbilt High Throughput Screening Facility, 2010).
In all, about 110,000 compounds were measured (“z-score”: median about -0.1, highest 2% from about 2 on). The sample holds the highest values, similar compounds and a random draw of the others, so the mix is not that of the screen. Activity calls are given as the source filed them.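 The calls were made as follows: active = z-score in the third read window above 3 or below -3; inactive = the rest.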

These compounds were tested against Metabotropic glutamate receptor 8 (Rattus norvegicus) (UniProt P70579) (assay: rat mGluR8 modulators via GIRK flux, primary screen, cell-based, thallium flux, HTS (AID 488969)). Conditions: HEK293 rat mGluR8, GIRK (G protein-gated inwardly rectifying potassium channel) thallium flux, FluoZin2; at 10 µM; stronger effect = higher value; submaximal glutamate (EC20) added with thallium.
Sequence of Metabotropic glutamate receptor 8 (Rattus norvegicus) (P70579 whole entry, looked up): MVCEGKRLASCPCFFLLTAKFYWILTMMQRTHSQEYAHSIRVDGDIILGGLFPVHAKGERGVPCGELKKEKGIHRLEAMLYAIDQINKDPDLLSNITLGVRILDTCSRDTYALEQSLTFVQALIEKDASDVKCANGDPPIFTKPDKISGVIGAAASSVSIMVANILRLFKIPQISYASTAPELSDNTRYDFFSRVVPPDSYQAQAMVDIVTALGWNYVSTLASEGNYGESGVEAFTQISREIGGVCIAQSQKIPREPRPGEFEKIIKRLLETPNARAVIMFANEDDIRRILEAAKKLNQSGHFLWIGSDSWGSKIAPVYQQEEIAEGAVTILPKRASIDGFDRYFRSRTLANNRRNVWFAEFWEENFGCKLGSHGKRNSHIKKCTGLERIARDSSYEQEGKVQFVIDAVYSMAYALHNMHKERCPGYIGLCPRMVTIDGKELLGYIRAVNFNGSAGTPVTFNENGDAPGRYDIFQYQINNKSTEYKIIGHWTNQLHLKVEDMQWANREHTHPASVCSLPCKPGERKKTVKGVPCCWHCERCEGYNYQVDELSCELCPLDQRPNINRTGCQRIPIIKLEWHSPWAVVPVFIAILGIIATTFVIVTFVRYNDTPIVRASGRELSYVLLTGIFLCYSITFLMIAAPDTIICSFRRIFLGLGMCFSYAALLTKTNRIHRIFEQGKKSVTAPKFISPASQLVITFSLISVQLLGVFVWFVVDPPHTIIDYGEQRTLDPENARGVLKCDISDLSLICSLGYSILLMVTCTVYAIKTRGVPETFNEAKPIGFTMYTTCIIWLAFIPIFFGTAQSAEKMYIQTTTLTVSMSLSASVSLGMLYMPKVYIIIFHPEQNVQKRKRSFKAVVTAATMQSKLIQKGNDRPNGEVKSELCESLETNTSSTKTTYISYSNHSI
`COc1ccc(C(=O)N(C(C)C)C(C)C)c(OC)c1` gave a z-score of 0.14.
Work on `CCCc1nc(SCC(=O)N2CCN(c3ccccc3)CC2)c2c(=O)n(C)c(=O)n(C)c2n1` yielded a z-score of 2.39.
`CCOC(=O)c1[nH]c(C)c(C(=O)NC2CCCC2)c1C` gave a z-score of -0.06.
`CC1CCCCN1CCCn1c(=S)[nH]c2ccccc2c1=O` (configuration not stated) was tested, and the z-score was 3.46 (active).
Work on `C=CCn1c(-c2ccc(S(=O)(=O)N3CCOCC3)cc2)csc1=Nc1ccccc1` yielded a z-score of 0.017.
For `Cc1nn(C)cc1CNC(=O)Nc1cccc(Cl)c1`, the z-score was 0.0377.
`O=C(NN=c1c(=O)c2ccccc2c1=O)c1ccccc1` was tested, and the z-score was 6.47 (active).
With `COc1ccc(CCNC(=O)Cn2nnc(-c3ccccc3F)n2)cc1OC` the z-score was 0.148.
Work on `CN(C)CCSc1nc(-c2ccccc2)nc2c1COC(C)(C)C2` yielded a z-score of -0.143.
For `Cc1cccc(NC(=O)c2ccoc2C)n1`, the z-score was 2.35.
With `c1ccc(-c2cn3nc(-c4ccccc4)c(-c4ccccc4)nc3n2)cc1` the z-score was -1.03.
`CCN(CC)CCCNc1oc(-c2cccc(Cl)c2)nc1C#N` gave a z-score of 1.31.
With `Cc1cc(C)c2cccc(NC(=S)NC(=O)c3ccccc3)c2n1` the z-score was 0.2.
For `N#Cc1cccc(NC(=O)Nc2cccs2)c1`, the z-score was 2.55.
For `O=C(NCC(=O)N(Cc1cccs1)C(C(=O)NC1CCCCC1)c1ccco1)c1cccs1` (configuration not stated), the z-score was -0.518.
`O=c1cc(CN2CCN(CCO)CC2)c2cc3c(cc2o1)CCC3` gave a z-score of 0.804.
Work on `CCCCNC(=S)NNC(=O)c1csc2c1CCC(C)C2` (configuration not stated) yielded a z-score of 0.319.
`Cc1ccc(CNC(=O)C(=O)NCCC2=CCCCC2)cc1` gave a z-score of -0.102.
`C=CCn1c(=NC(=O)c2ccco2)sc2cc(C(=O)OC)ccc21` was tested, and the z-score was 0.103.
In the case of `O=C(COc1cccc2ccccc12)NNC(=O)CSCCO`, the z-score is reported as -0.199.
`C=CCNC(=O)c1ccc(-c2nc(-c3ccccc3)cs2)cc1` showed a z-score of 0.133.
`S=C1Nc2ccccc2Sc2ccc(Cl)cc21` was tested, and the z-score was 4.1 (active).
`COC(=O)c1ccccc1NC(=O)c1cc(-c2ccc(O)cc2)on1` showed a z-score of -0.322.
In the case of `CC1CCN(c2nc3ccccc3nc2N2CCC(C)CC2)CC1`, the z-score is reported as -0.169.
`COc1ccc(Cl)cc1NC(=O)c1ccco1` showed a z-score of -0.426.
With `Cc1ccccc1-c1nn[nH]n1` the z-score was -0.33.
With `c1cc2c3c(cccc3c1)NC1(CCCCC1)N2` the z-score was -0.436.
Work on `O=C(COc1ccc(Br)cc1Cl)NC(=O)NCc1ccccc1` yielded a z-score of 0.301.
`CCC(CC)c1nnc(NC(=O)C2COc3ccccc3O2)s1` (configuration not stated) was tested, and the z-score was 3.82 (active).
With `O=C(Cc1cccs1)NCc1cccnc1` the z-score was 0.742.
`O=C(CN1CCOCC1)Nc1ccc(OCc2ccccc2)cc1` gave a z-score of 0.323.
In the case of `C=C(C)C1CC=C(C)/C(=N/NC(=O)COc2ccccc2Cl)C1` (configuration not stated), the z-score is reported as 12.4 (active).
Compound `S=c1[nH]nc(C2CCCCC2)n1/N=C/c1cccs1` has a z-score of 2.48.
`CC(C)CNC(=S)Nc1ccc(Oc2ccccc2)cc1` showed a z-score of 2.69.
`CCn1c(SCC(=O)c2ccc(NC(C)=O)c(OC)c2)nnc1-c1ccc(NS(C)(=O)=O)cc1` showed a z-score of -0.0548.
For `CC(=O)Nc1nc2ccccc2n1CCN(C)C`, the z-score was -0.911.
For `COc1cc2c(cc1OC)C(C(=O)NCCN1CCOCC1)C1c3ccccc3CCN1C2=O` (configuration not stated), the z-score was -1.12.
In the case of `Cc1cccc(-c2n[nH]c(=S)n2/N=C/c2ccc(C)o2)c1`, the z-score is reported as 0.433.
For `Cc1ccccc1CCN(C(=O)Cn1nnc2ccccc21)C(C(=O)NC(C)(C)C)c1ccsc1` (configuration not stated), the z-score was 0.0716.
For `CCOC(=O)c1c(N)nn(C(=O)CC)c1-c1ccccc1`, the z-score was -0.667.
With `Cc1ccc(NC(=O)CCSCCC(=O)Nc2ccc(C)c(C)c2)cc1C` the z-score was -0.0616.
Work on `CC(=O)Oc1c(C(=O)c2nnc(C)o2)c(=O)n(Cc2ccccc2)c2ccccc12` yielded a z-score of 2.07.
With `COc1ccc(Nc2ncnc3ccccc23)c(OC)c1` the z-score was -0.192.
With `O=c1cc(N2CCc3ccccc32)[nH]c(=O)n1-c1ccc(Br)cc1` the z-score was -0.058.
`COc1cc(C(=S)N2CCCC2)ccc1O` gave a z-score of 0.115.
`Cc1ccc2oc(C(=O)Nc3nnc(C)s3)c(C)c2c1` gave a z-score of -0.9.
Work on `Cc1cccc(N2CCN(C(=O)c3ccoc3C)CC2)c1C` yielded a z-score of -0.311.
Work on `COC(=O)c1cccc(CSc2nnc(C)s2)c1` yielded a z-score of -0.565.
With `CCOc1ccc(NC(=O)c2cc3cc4ccc(OC)cc4nc3o2)cc1` the z-score was 0.334.
`O=C(Nc1ccc2c(c1)OCO2)N1CCOCC1` gave a z-score of 0.476.
`O=C(c1ccc(CS(=O)(=O)c2ccccc2)o1)N1CCN(c2ncccn2)CC1` gave a z-score of -0.184.
With `O=C(CCl)N1c2ccccc2OCC1c1ccccc1` (configuration not stated) the z-score was -0.994.
In the case of `CCOC(=O)c1sc(NC(=S)NC(=O)c2ccco2)nc1C`, the z-score is reported as 7.57 (active).
In the case of `CCOC(=O)C(CC)(CC)/C(C)=N/NC(=O)CC#N`, the z-score is reported as 0.316.
With `CC(C)Sc1nc2c(c(=O)n1-c1ccc(F)cc1)SCC2` the z-score was -0.98.
In the case of `C/C(=N\O)C(C)NC(=O)c1ccccc1` (configuration not stated), the z-score is reported as 3.54 (active).
Work on `O=C(NNC(=O)C1CC1c1ccccc1)Nc1cccc(Cl)c1` (configuration not stated) yielded a z-score of -0.494.
In the case of `CC(C)c1ccc(-c2c(C#N)c(N)nc(SCC(=O)N3CCCCC3)c2C#N)cc1`, the z-score is reported as -0.019.
With `CCC1(C)Cc2c(sc3[nH]c(=S)n(Cc4ccccc4)c(=O)c23)CO1` (configuration not stated) the z-score was 8.14 (active).
`CCC1=NC(c2ccc(OC)cc2OC)N(O)C1(C)C` (configuration not stated) was tested, and the z-score was -0.547.
For `COCCCNC(=O)C1CCCCN1S(=O)(=O)c1ccc(F)cc1` (configuration not stated), the z-score was 0.633.
Compound `CC(C)(C)c1cnnn1-c1ccc(-c2csc(N)n2)cc1` has a z-score of -0.0644.
For `Cc1cc(C)nc(N2CCC(C(=O)Nc3ccc(Oc4ccccc4)cc3)CC2)n1`, the z-score was -0.163.
`CCOC(=O)Cc1csc(NC(=O)c2ccc(OC)c(OC)c2)n1` gave a z-score of 0.0105.
With `O=C(Nc1ccc(Br)cc1)C1CCC(=O)N1Cc1ccccc1Cl` (configuration not stated) the z-score was 4.3 (active).
`CCc1ccc2nc(N3C(=O)c4oc5ccccc5c(=O)c4C3c3ccc(OC)c(OC)c3)sc2c1` (configuration not stated) gave a z-score of -0.133.
In the case of `O=[N+]([O-])c1cc(Cl)cc(C2=NCCN2)c1`, the z-score is reported as 0.173.
`COc1ccc(CCNC(=O)c2cc(-c3ccccc3)on2)cc1OC` gave a z-score of 0.914.
`COc1ccccc1NC(=O)c1cccnc1` showed a z-score of 0.226.
With `COc1ccccc1NC(=O)CS(=O)(=O)c1cccc2nsnc12` the z-score was 1.99.
Work on `COc1ccc(NC(=O)Nc2ccc(C)cc2OC(F)F)cc1OC` yielded a z-score of -0.0436.
Compound `Cc1ccc(Nc2cc(C)nc(NCc3ccccc3)n2)cc1` has a z-score of -0.326.
With `CCOc1ccc(CCNC(=O)CN2CCN(Cc3ccccc3F)C2=O)cc1OCC` the z-score was 0.219.
Work on `Cc1nc(NC(=O)c2ccccc2)sc1-c1csc(NCc2ccco2)n1` yielded a z-score of 0.00275.
`Cc1cc(N2CCCCC2)n2ncc(-c3ccccc3)c2n1` was tested, and the z-score was -0.231.
Work on `CCOc1ccccc1N1CCN(C(=O)C(F)(F)F)CC1` yielded a z-score of -0.337.
`CCOC(=O)c1c(C)c(C(=O)Nc2cc(OC)ccc2OC)c(C)n1CC` showed a z-score of -0.853.
